Assay results from PubChem BioAssay (NCI).
About 79,000 compounds went through this panel and 15% of them were active in at least one assay; those are over-represented in the sample as a whole. A number with no mark means an inactive call. Activity calls are given as the source filed them. Rule as the data show it: active = growth inhibition above about 70%; inactive = the rest.

What was measured:
[1] = NCI Yeast Anticancer Drug Screen. Data for the rad50 strain (AID 155);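 also: 0% = growth of vehicle-only cultures of the same strain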; conditions: S. cerevisiae rad50 strain growth inhibition, hits give high values
How it was run: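 Inhibition values express reduced yeast growth in compound-treated cultures relative to vehicle-treated controls.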

[2] = NCI Yeast Anticancer Drug Screen. Data for the mec2-1 strain (AID 157); conditions: S. cerevisiae mec2-1 strain, hits give high values
How it was run: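 Readout is yeast growth inhibition, normalised to vehicle-treated controls, in the mec2-1 strain exposed to compound.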

[3] = NCI Yeast Anticancer Drug Screen. Data for the sgs1 mgt1 strain (AID 161);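 also: 0% = growth of cultures given vehicle only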; conditions: S. cerevisiae sgs1 mgt1 strain, hits give high values
How it was run: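 This yeast growth screen uses a strain with defined DNA-repair lesions; compound-treated growth is compared with vehicle-treated growth.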

[4] = NCI Yeast Anticancer Drug Screen. Data for the cln2 rad14 strain (AID 165);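 also: 0% = growth equal to vehicle treated cultures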; conditions: S. cerevisiae cln2 rad14 strain, hits give high values
How it was run: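 Relative to vehicle controls, growth inhibition of compound-treated cln2 rad14 yeast was recorded.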

[5] = NCI Yeast Anticancer Drug Screen. Data for the bub3 strain (AID 167); conditions: S. cerevisiae bub3 mutant strain, hits give high values
How it was run: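 Steps: expose the mutant yeast strain to compound; grow alongside vehicle-treated cultures; measure growth; express inhibition against the vehicle cultures.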

[6] = NCI Yeast Anticancer Drug Screen. Data for the mlh1 rad18 strain (AID 175); conditions: S. cerevisiae mlh1 rad18 strain growth inhibition, hits give high values
How it was run: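 Test agents were incubated with a yeast strain of defined genotype (DNA damage repair defect). Inhibition of growth was derived by comparison with vehicle-exposed cultures.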

[7] = at 5.0 µM (retest, dose inferred, filed as 0.5)
[8] = at 50.0 µM (retest, dose inferred, filed as 5.0)

Compound	growth inhibition [1, 7]	growth inhibition [1, 8]	growth inhibition ([1]; at 50.0 µM)	growth inhibition [2, 7]	growth inhibition [2, 8]	growth inhibition ([2]; at 50.0 µM)	growth inhibition [3, 7]	growth inhibition [3, 8]	growth inhibition ([3]; at 50.0 µM)	growth inhibition [4, 7]	growth inhibition [4, 8]	growth inhibition ([4]; at 50.0 µM)	growth inhibition [5, 7]	growth inhibition [5, 8]	growth inhibition ([5]; at 50.0 µM)	growth inhibition [6, 7]	growth inhibition [6, 8]	growth inhibition ([6]; at 50.0 µM)
CC(C)C(=O)OCC(C)(C)C1OCC(C)(C)C(C(C)C)O1 (configuration not stated)	11%	-9%	-5.55%	97% (active)	5%	-3.85%	12%	3%	-1.55%	-19%	-6%	9%	98% (active)	0%	1.15%	88% (active)	-13%	4.85%
Cc1ccc(I)c(C(C)(C)O)c1	4%	71% (active)	94.8% (active)	4%	75% (active)	56.6%	4%	77% (active)	58.6%	1%	30%	30.8%	-1%	86% (active)	95.2% (active)	7%	91% (active)	70.2% (active)
O=C(O)C(O)C(O)C(O)C(O)c1nc2ccccc2s1 (configuration not stated)	13%	98% (active)	98.6% (active)	13%	99% (active)	98.7% (active)	12%	96% (active)	90.5% (active)	1%	95% (active)	73.7% (active)	8%	99% (active)	99% (active)	9%	97% (active)	99% (active)
O=C1Oc2ccccc2C1c1ccccc1 (configuration not stated)	16%	90% (active)	28.6%	1%	87% (active)	35.5%	4%	91% (active)	-2.1%	10%	92% (active)	8.4%	-1%	95% (active)	34.5%	1%	93% (active)	27.5%
CCCCCCC(=O)OCc1ccc(-c2ccccc2)cc1	97% (active)	99% (active)	99% (active)	98% (active)	100% (active)	99.4% (active)	95% (active)	100% (active)	99.3% (active)	26%	94% (active)	99% (active)	70% (active)	99% (active)	99.2% (active)	99% (active)	99% (active)	99.2% (active)
N#C/C(=C\c1c(Cl)cccc1Cl)c1ccccc1	11%	37%	64.3%	-9%	13%	29.3%	12%	33%	42.5%	8%	35%	23%	21%	62%	45.8%	-18%	55%	70.7% (active)
C[C@]12CCC(=O)C=C1CC[C@@H]1[C@@H]2[C@@H](O)C[C@@]2(C)[C@H]1CC[C@]2(O)C(=O)COC(=O)C1CCCC1	-7%	-10%	76.8% (active)	1%	-1%	19.8%	-2%	-9%	87.7% (active)	-18%	-93%	35.9%	8%	11%	82.8% (active)	-7%	-16%	72.2% (active)
C=C(Cl)C(=NC(C)(C)C)Nc1ccccc1C	27%	53%	69.3%	20%	56%	74.9% (active)	25%	61%	81.4% (active)	29%	37%	66%	22%	60%	83.8% (active)	30%	80% (active)	40.1%
Nc1c(O)c(Cl)cc(Cl)c1Cl	4%	94% (active)	96.2% (active)	-4%	95% (active)	98.9% (active)	1%	80% (active)	96.6% (active)	-3%	70% (active)	74.6% (active)	5%	96% (active)	98.4% (active)	-1%	93% (active)	99% (active)
